Source: PubChem BioAssay
AmpC inh detg: blocks E. coli AmpC beta-lactamase in detergent assay; P00811; AmpC hydrolysis of nitrocefin, absorbance 480 nm, 0.01% Triton; Potency, µM (top dose mostly 114 µM), without a hit: top-dose activity change, negative = inhibition, hits mostly inhibitors; hit rate 0.041% among 370,000; AID 485294;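 further: 0% = no-compound wells and -100% = no-enzyme wells; nearly all actives have a fitted effect of over 25% in size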
Target sequence (P00811 whole entry, looked up): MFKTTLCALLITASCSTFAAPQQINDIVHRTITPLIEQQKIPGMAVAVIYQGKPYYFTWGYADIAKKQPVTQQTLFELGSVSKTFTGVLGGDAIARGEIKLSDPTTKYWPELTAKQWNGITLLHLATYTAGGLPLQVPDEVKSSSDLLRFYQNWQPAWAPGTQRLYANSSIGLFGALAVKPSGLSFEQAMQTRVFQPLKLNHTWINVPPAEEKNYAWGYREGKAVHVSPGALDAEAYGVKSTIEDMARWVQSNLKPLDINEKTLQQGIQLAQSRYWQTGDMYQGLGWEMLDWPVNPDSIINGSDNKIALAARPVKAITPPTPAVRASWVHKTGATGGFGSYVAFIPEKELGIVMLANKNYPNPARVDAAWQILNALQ
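AmpC (5.3 nM in the dispensed reagent) in 20 mM phosphate pH 7.0 with 0.01% (detergent screen) or 0.0001% Triton X-100 was preincubated with compounds for 15 min at room temperature. Nitrocefin was then added from an 800 uM solution, and hydrolysis was followed at 480 nm.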
AmpC no deterg: blocks E. coli AmpC beta-lactamase in detergent-free assay. P00811. AmpC nitrocefin hydrolysis, absorbance 480 nm, 0.0001% Triton. Potency, µM (titrated, usually from 57.1 µM), for inactives: at the top dose activity change, negative = inhibition, usual class: inhibitors. hit rate 0.52% among 330,000. AID 485341;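 further: plate controls were no compound for no effect and no enzyme for full effect; nearly all actives have a fitted effect of over 20% in size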
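20 mM phosphate pH 7.0 + 0.01% (detergent screen) or 0.0001% Triton X-100; 5.3 nM AmpC reagent; cpd preinc 15 min RT; nitrocefin (800 uM stock) to start; A480 q20 s × 4 min; Activity was normalised to no-enzyme and no-compound control wells.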
Vaccinia mCherry: vaccinia inhibition (mCherry reporter). Vaccinia virus mCherry reporter infection, fluorescence. Potency, µM (top dose mostly 36.5 µM), for inactives: at the highest dose activity change, negative = inhibition, most hits filed as inhibitors. hit rate 0.63% among 310,000. AID 720579; calls by dose curve; tested in A549 cells; further: on the % scale 0 is the no-effect control and ±100 the full control effect; nearly all actives have a fitted effect of over 35% in size
SARS PLpro yeast: inhibitors of SARS-CoV papain-like protease in yeast | S. cerevisiae expressing SARS-CoV PLpro, growth rescue | Potency, µM (highest dose often 32.9 µM), for the others: top-dose activity, positive = growth rescue, hits mostly activators | hit rate 0.19% among 330,000 | AID 485353; calls by dose curve; further: 0% is about no effect; nearly all actives have a fitted effect of over 55% in size
VACV Venus inh: inhibitors of vaccinia virus (Venus reporter) | Potency, µM (titrated, usually from 36.5 µM), inactives show at the highest dose activity change, negative = inhibition, usual class: inhibitors | hit rate 0.46% among 330,000 | Vaccinia virus Venus reporter expression, fluorescence; calls by dose curve; tested in A549 cells; further: on the % scale 0 is the no-effect control and ±100 the full control effect; nearly all actives have a fitted effect of over 30% in size
* hit, by the source's call; i = inactive; ? = inconclusive; . = no result given; [ ] = dose if it differs, or a comment. An excerpt weighted towards active compounds, which were near 1.3% of everything screened. Unless noted, the call rests on the fitted dose curve; in most records, active means well fitted curve in the direction sought with a large enough effect; inconclusive means small, poorly fitted or top-dose-only effect, or another doubt; inactive means no such curve, though single readings can be large; an effect the other way counts as inactive or inconclusive. Potency means the concentration at half of the fitted maximal effect.

SMILES	AmpC inh detg	AmpC no deterg	Vaccinia mCherry	SARS PLpro yeast	VACV Venus inh
Cc1ccc2cc(CNCc3cccc4ccccc34)c(N3CCC(O)CC3)nc2c1	.	.	-12%	.	-2%
CN(C)CCNc1ccc(CO)c2oc3ccc(O)cc3c(=O)c12	.	.	?	.	10µM*
C[C@@H]1CN([C@H](C)CO)C(=O)c2cc(Br)cnc2O[C@H]1CN(C)C(=O)Cc1ccncc1	.	.	?	.	1.3µM*
Cc1ncc2c(c1CNC(=O)/C=C/c1cccs1)CCN(C(=O)c1cc(C(C)C)on1)C2	.	.	-1%	.	6%
CC(Sc1ncnc2sccc12)C(=O)Nc1ccc(C(N)=O)cc1 (configuration not stated)	5%	-33%	.	-1%	.
COc1ccc(CNc2nc3ccccc3n2CCN2CCCCC2)cc1	?	19%[2.29 µM]	-3%	0%	0%
COc1ccc(CN2CCN(C(C)=O)CC2)cc1OC1CCN(C(=O)c2ccc3[nH]c(C)c(C)c3c2)CC1	.	.	-10%	.	2%
CCc1cc2c(=O)[nH]c(-c3ccccn3)nc2s1	2%	-19%	2.8µM*	?	?
COc1cccc(NC(=O)C2COc3ccccc3O2)c1 (configuration not stated)	?	-1%	.	4%	.
COc1ccccc1N1CCN(c2nc(CNC(=O)C3CC34CCCC4)nc3ccccc23)CC1 (configuration not stated)	.	.	-15%	.	-3%
CCCCN(CCCN)c1ccc(Br)cn1	.	.	-1%	.	-21%
COc1ccc2nc(C)cc(Sc3nc4ccccc4s3)c2c1	-7%	86%	0.79µM*	-6%	1.4µM*
COC(=O)c1c(NC(=O)c2cc(=O)c3cc(C)cc(C)c3o2)sc2c1CCC2	11%	.	0%	.	0%
COc1ccc(-n2ncc3c2ncn2nc(COc4ccc(Cl)cc4)nc32)cc1	12%	.	-10%	.	-8%
Cc1cccc(NC(=O)CSc2nc3[nH]ncc3c(=O)n2-c2ccccc2)c1	-13%	8.9µM*	.	6%	.
COc1ccc(/C=N\NC(=O)CNC(=O)C(c2ccccc2)c2ccccc2)cc1[N+](=O)[O-]	-4%	4µM*	-9%	4%	-3%
CC[N+](C)(C)c1ccc(/C=C/c2ccncc2)cc1	.	.	140%	.	i
O=C(NCC1CCCO1)C1CCN(S(=O)(=O)c2cccc3cccnc23)CC1 (configuration not stated)	-1%	3.2µM*	2%	-3%	-14%
CN(CC(=O)Nc1ccccc1Br)C(=O)c1ccc(-c2ccc(Cl)cc2)o1	-8%	60%	i	-3%	-27%
NS(=O)(=O)c1ccc(NC(=O)c2ccc(S(=O)(=O)N3CCc4ccccc43)cc2)cc1	-6%	18µM*	?	2%	?
COc1ccc(OCC(=O)OCc2cc(=O)n3nc(-c4cccs4)sc3n2)cc1	22%	.	-7%	.	-4%
COC(=O)c1c(NC(=O)CN(C)CC(=O)Nc2ccc(C)cc2)sc2c1CCC(C)C2 (configuration not stated)	5%	-4%	.	2%	.
Oc1ccc(/C=N/Nc2ccnc3cc(Cl)ccc23)cc1O	-8%	11µM*	?	1%	-11%
NS(=O)(=O)c1ccc(CCNC(=O)CCCCCn2c(=S)[nH]c3ccc(Br)cc3c2=O)cc1	?	18µM*	-13%	-1%	-3%
NC(=O)c1ccsc1NC(=O)COC(=O)COc1ccccc1[N+](=O)[O-]	56µM*	-43%	.	-5%	.
SMILES	AmpC inh detg	AmpC no deterg	Vaccinia mCherry	SARS PLpro yeast	VACV Venus inh
CCN(CC(=O)Nc1ccc(NC(C)=O)cc1)C(=O)/C=C/c1cn(-c2ccccc2)nc1-c1cccs1	?	25µM*	-7%	2%	-28%
CN(C)C(=S)SSC(=S)N(C)C	79µM*	?	-26%	-27%	-11%
Cn1c(=O)c2c(-c3ccccc3)n(N3CCOCC3)cc2n(C)c1=O	?	-14%	-3%	-9%	1%
O=C(CN1C(=O)COc2ccc(S(=O)(=O)N3CCCCCC3)cc21)N1CCN(c2cccc(Cl)c2)CC1	14%	.	-11%	.	-3%
COc1ccc(/C=C2\N=C(C)OC2=O)cc1OC	35µM*	-21%	.	1%	.
CN(CC(=O)Nc1ccc(OC(F)(F)F)cc1)S(=O)(=O)c1ccc2c(c1)CCC(=O)N2	12%	.	-19%	.	-13%
O=C1NCCCC1C(=O)N/N=C/c1cccc(O)c1 (configuration not stated)	?	-9%	i	3%	-4%
C=CC(=O)Nc1cccc(Oc2ccnc(Nc3ccc(N4CCN(C)CC4)cc3)n2)c1	.	.	?	.	3.5µM*
O=C(NCCO)c1ccc2nc(-c3ccco3)c(-c3ccco3)nc2c1	2%	-7%	-7%	-11%	-15%
Cn1c(=O)[nH]c(=O)c2c1nc([N+](=O)[O-])n2Cc1ccccc1	7%	-4%	?	-2%	10µM*
Cc1nc2cc(NC(=O)NCc3ccco3)ccc2o1	2%	0.35µM*	i	-2%	-2%
O=C(NCC(c1ccco1)N1CCc2ccccc21)C(=O)Nc1ccccc1 (configuration not stated)	?	10µM*	?	5%	-13%
CCOc1cc(/C=N/N=C(/N)c2nonc2N)cc(Br)c1OCc1ccc(Cl)cc1	3%	16µM*	.	2%	.
O=C(COC(=O)c1ccc([N+](=O)[O-])o1)Nc1ccc(N2CCOCC2)cc1	.	-1%	.	-13%	.
CC(=O)Nc1cccc(C(=O)/C=C/c2ccc(/C=C/C(=O)c3cccc(NC(C)=O)c3)cc2)c1	-1%	-15%	.	-4%	.
COc1cc(OC)c(OC)cc1CN1CCCC(n2cc(C(=O)N3CCCCC3)nn2)C1 (configuration not stated)	.	.	-21%	.	-4%
O=C(CSCc1ccccc1)N/N=C/c1ccccc1OCc1ccccc1	-8%	-30%	-6%	-6%	-10%
Cc1nn2c(N3CCN(C(=O)c4ccco4)CC3)cc(C(C)(C)C)nc2c1-c1ccccc1	-8%	-1%	.	-2%	10µM*
CCCCC(=O)Nc1nc(C)c(-c2csc(Nc3cc(OC)ccc3OC)n2)s1	-2%	-32%	1.1µM*	-7%	?
